Hits are enriched below; roughly 4.7% of the tested compounds scored in any of these assays.
PfHsp90 yeast 2: growth inhibition of yeast expressing Plasmodium Hsp90; 310,000 tested, 0.32% active; S. cerevisiae expressing PfHsp90, BacTiter-Glo ATP, 48 h; yeast lacking PDR1 and PDR3 efflux regulators; inhibition, % at 9.4 µM;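 active means every replicate shows inhibition above about 80%, whatever the replicate mean, limit read from the data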;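 further: 0% = DMSO neutral controls and 100% = 20 µM radicicol positive controls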
tim10-1 inh: growth inhibitors of tim10-1 mutant yeast; inhibition, % at 20 µM; 330,000 tested, 2.2% active; S. cerevisiae tim10-1 ts strain growth, BacTiter-Glo, 24 h; AID 463190;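 active means inhibition of at least 40%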;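 further: mutant grown at 25 °C; 0% = DMSO wells with yeast and 100% = wells holding no yeast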
tim23-1 inh: growth inhibitors of tim23-1 mutant yeast; S. cerevisiae tim23-1 growth, BacTiter-Glo luminescence, 24 h; AID 463212; inhibition, % at 20 µM; 330,000 tested, 1.3% active;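 active means growth inhibition of the mutant yeast at or above 50%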;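 further: temperature-sensitive mutant grown at 25 °C; plate controls were DMSO-treated mutant yeast for no effect and medium wells lacking yeast for full effect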
SKKanGAS inh: blocks kanamycin growth of S. pyogenes SKKanGAS strain | inhibition, % at 7.5 µM | 300,000 tested, 1.3% active | AID 1662 | BacTiter-Glo, 6 h;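 active means mean replicate score, as percent of positive control median, at least 50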;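 further: strain carries kanamycin resistance gene driven by streptokinase promoter and grows in 40 µg/ml kanamycin; loss of luminescence reflects streptokinase promoter inhibition or plain growth inhibition; 0% = median of DMSO wells and 100% = positive control at its reference dose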
EBI2 antag: antagonists of human EBI2 receptor. P32249. EBI2 beta-arrestin recruitment, luminescence, 7a,25-OHC stimulated. inhibition, % at 5 µM. 360,000 tested, 0.81% active; in the data active means inhibition above about 38%;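 further: enzyme fragment complementation signal reports receptor beta-arrestin coupling in cells; 0% = agonist plus DMSO wells and 100% = wells without agonist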
Target sequence (P32249 whole entry, looked up, the tested form may be a part): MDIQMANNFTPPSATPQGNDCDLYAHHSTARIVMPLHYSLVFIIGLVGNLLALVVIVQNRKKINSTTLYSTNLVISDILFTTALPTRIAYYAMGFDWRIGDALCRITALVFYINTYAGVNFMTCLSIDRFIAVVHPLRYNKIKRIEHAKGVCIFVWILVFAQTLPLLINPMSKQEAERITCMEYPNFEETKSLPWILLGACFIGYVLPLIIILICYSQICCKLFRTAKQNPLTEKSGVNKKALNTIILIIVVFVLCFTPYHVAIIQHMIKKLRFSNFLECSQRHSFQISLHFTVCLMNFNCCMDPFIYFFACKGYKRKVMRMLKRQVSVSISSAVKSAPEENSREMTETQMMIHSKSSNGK
TIM10 inh: growth inhibitors of TIM10 yeast strain; S. cerevisiae TIM10 strain growth, BacTiter-Glo luminescence, 24 h; inhibition, % at 10 µM; 330,000 tested, 1.4% active;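 active means inhibition of 40% or more at the single tested concentration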;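 further: wild-type TIM10 isogenic control strain grown at permissive 25 °C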
tim10-1 confirm: confirmation of tim10-1 mutant yeast growth inhibitors. shares compounds with tim10-1 inh. S. cerevisiae tim10-1 ts strain growth, BacTiter-Glo, 24 h. inhibition, % at 20 µM. 7,400 tested, 56% active;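 active means inhibition of yeast growth at or above a set limit in either of two repeat tests at 20 µM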;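 further: tim10-1 mutant grown at permissive 25 °C to find synthetic lethal compounds; 0% = DMSO yeast wells and 100% = medium wells without yeast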
tim10 confirm: confirmation of TIM10 yeast growth inhibitors | shares compounds with TIM10 inh | S. cerevisiae tim10 strain growth, BacTiter-Glo luminescence, 24 h | inhibition, % at 10 µM | 4,600 tested, 63% active;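 active means inhibition of yeast growth at or above a set limit in either of two replicates at 10 µM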;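 further: this counterscreen used the strain with wild-type TIM10; 0% = yeast with DMSO and 100% = medium wells lacking yeast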
tim23-1 confirm: tim23-1 yeast growth inhibition, confirmed; AID 463218; S. cerevisiae tim23-1 growth, BacTiter-Glo luminescence, 24 h; inhibition, % at 20 µM; 4,400 tested, 83% active; shares compounds with tim23-1 inh;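 active means inhibition above about 39% in either of two replicate wells at 20 µM, limit read from the data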;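 further: temperature-sensitive tim23-1 mutant grown at 25 °C; 0% = DMSO wells with yeast and 100% = medium wells without yeast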
* hit, by the source's call; · = not tested or not shown.

SMILES	PfHsp90 yeast 2	tim10-1 inh	tim23-1 inh	SKKanGAS inh	EBI2 antag	TIM10 inh	tim10-1 confirm	tim10 confirm	tim23-1 confirm
CCC(Oc1ccc(C)cc1)C(=O)Nc1ccccc1C(=O)N1CCOCC1 (configuration not stated)	0.7	-1.7	8.9	5.6	10.9	-5.6	·	·	·
O=C(Nc1cc(C(F)(F)F)ccc1-n1cncn1)c1ccc([N+](=O)[O-])o1	-35.8	73.2*	53.9*	40.7	-18.4	47.3*	64.5*	57.4*	-15.6
COc1cc(OC)cc(-c2nc3ccccc3c(=O)n2OC(=O)c2ccc(Br)cc2)c1	1.3	48.9*	58.1*	8.7	-1.1	61.5*	38.3*	34.5*	72.0*
Cc1[nH]n(-c2ccccc2)c(=O)c1C(C[N+](=O)[O-])c1ccc(F)cc1 (configuration not stated)	18.2	60.3*	83.2*	8.6	-16.1	47.5*	40.7*	12.1	64.0*
Cc1ccc(/C(O)=C/c2nc3ccccc3oc2=O)cc1	·	-30.0	-17.7	3.9	1.9	-5.0	·	·	·
CC(=O)N1CCc2cc(S(=O)(=O)CCC(=O)N3CCN(c4cc(C)ccc4C)CC3)ccc21	9.7	5.9	5.8	-0.3	-3.0	2.8	·	·	·
CCn1c(C(=O)NC(C)c2ccc3c(c2)OCCO3)cc2sccc21 (configuration not stated)	35.7	43.9*	52.7*	-0.7	0.2	19.1	31.6*	·	46.0*
CC(C)(C)Nc1c([N+](=O)[O-])c(=O)sc2ccccc12	1.2	54.6*	71.3*	-0.4	-5.6	59.6*	52.8*	48.6*	68.6*
CCOC(=O)CSC1=NC(=O)/C(=C/c2ccc(Br)cc2)S1	-71.0	48.5*	60.7*	16.2	-2.7	60.8*	62.1*	52.1*	69.7*
CC12CCC(C/C1=N\OC(=O)c1ccc(F)cc1)C2(C)C (configuration not stated)	19.3	65.7*	71.1*	1.5	2.5	70.6*	64.2*	67.5*	78.2*
Cc1cc(C)c2sc(NC(=O)C3CC3)nc2c1	21.7	46.6*	61.0*	-0.2	4.0	42.3*	31.7*	34.3*	64.8*
Cc1c(Cc2ccccc2)c(NCCN(C)C)n2c(nc3ccccc32)c1C#N	110.7*	47.9*	57.5*	-2.9	-14.8	69.0*	56.8*	80.2*	69.5*
CC(C(=O)Nc1cccc(S(=O)(=O)N2CCOCC2)c1)N1CCN(c2ccc(F)cc2)CC1 (configuration not stated)	-18.4	7.9	10.3	7.2	3.2	7.7	·	·	·
CCNC(=S)Nc1cc(Cl)ccc1Oc1ccccc1	-3.3	31.2	36.9	1.7	-1.0	26.0	·	·	·
Cc1ccc(C(=O)Nc2sc3c(c2C(=O)O)CCCC3)o1	18.1	-2.4	12.0	16.9	7.0	23.6	·	·	·
N/C(Cc1ccc(Cl)cc1Cl)=N\OC(=O)Cc1ccccc1	16.9	52.2*	74.8*	23.6	-6.8	85.9*	22.6	87.9*	61.0*
COc1cccc(Oc2nc(-c3ccccc3O)nc3ccccc23)c1	-5.0	10.8	-3.2	-4.1	1.4	-1.0	·	·	·
COC(=O)c1ccc(C23CC4(C2)[C@H](CN(Cc2cccnc2)[C@@H]4c2ccccc2)C3c2ccccc2)cc1 (some centres not stated)	10.3	23.7	23.8	9.9	11.2	18.7	·	·	·
COC(=O)c1ccccc1-c1ccc(C(c2c(C)[nH][nH]c2=O)c2c(C)[nH][nH]c2=O)o1	41.6	56.1*	54.2*	0.8	-2.2	45.9*	35.8*	36.0*	48.3*
O=C(c1ccc(Oc2ccc(C(F)(F)F)cn2)cc1)N1CCN(c2ccccc2)CC1	-10.5	34.6	32.8	1.6	7.1	25.1	·	·	·
CCN(CC(=O)Nc1ccc([N+](=O)[O-])cc1OC)c1ccccc1	-0.9	3.5	20.0	1.8	7.9	-11.0	·	·	·
CC(O)CNc1nc(N)[nH]c(=O)c1N=Nc1ccccc1 (configuration not stated)	-8.3	·	·	·	6.2	·	·	·	·
Cc1cc(O)c(C(C)C)cc1NC(=O)Nc1ccc([N+](=O)[O-])cc1	-0.2	·	·	·	1.7	·	·	·	·
CC12CCC(C/C1=N/OC(=O)c1cccc([N+](=O)[O-])c1)C2(C)C (configuration not stated)	-30.0	42.1*	69.8*	-10.0	9.4	61.8*	66.4*	72.0*	74.8*
O=C(Nc1ccccc1N1CCCC1)c1cccc(F)c1	-31.2	15.9	19.0	-4.5	-13.2	7.7	·	·	·
SMILES	PfHsp90 yeast 2	tim10-1 inh	tim23-1 inh	SKKanGAS inh	EBI2 antag	TIM10 inh	tim10-1 confirm	tim10 confirm	tim23-1 confirm
CCOC(=O)CN(C(=O)CSc1nnc(-c2cccc(OC)c2)o1)c1ccc(F)cc1	-9.7	37.1	40.0	1.7	-0.3	32.3	·	·	·
COc1cc(OC)cc(C(=O)O/N=C(\N)c2cccc(C)c2)c1	-20.1	52.8*	85.7*	17.8	10.8	78.8*	39.7*	84.8*	82.8*
Cc1ccc(-c2cc(C(=O)OCC(=O)N(C)c3c(N)n(Cc4ccccc4)c(=O)[nH]c3=O)c3ccccc3n2)o1	-18.3	-1.5	3.6	19.5	2.7	3.0	·	·	·
O/N=C/c1cc(Br)ccc1OCc1ccc(F)cc1	-27.9	41.2*	59.5*	14.9	22.0	33.2	34.2*	·	31.4*
CC(=O)Nc1nnc(-c2ccc3c(c2)CCCC3)o1	9.7	9.1	8.7	7.2	-3.7	-0.3	·	·	·
O=C(/C=C/c1ccc(Cl)c(Cl)c1)n1cccn1	-15.3	60.6*	58.9*	-5.0	-5.2	49.7*	40.8*	-13.1	44.3*
O=C(COC(=O)c1cc(S(=O)(=O)N2CCCCC2)ccc1N1CCOCC1)NC1CCCCC1	13.5	3.3	10.6	-6.7	11.7	-3.5	·	·	·
COc1ccc(N2CCCC2)c(NC(=O)c2ccc([N+](=O)[O-])o2)c1	-7.0	62.1*	68.3*	1.9	19.6	70.6*	51.5*	79.7*	42.6*
CCn1c(=N)n(CCOc2ccc(OC)cc2)c2ccccc21	1.2	11.4	11.4	-2.9	2.2	3.6	·	·	·
Cc1ccc(C(C)C)cc1NC(=O)Nc1ccc([N+](=O)[O-])cc1	31.6	75.7*	74.7*	87.9*	28.8	68.5*	79.3*	67.2*	83.0*
N/C(Cc1ccc([N+](=O)[O-])cc1)=N\OC(=O)c1ccc(Br)o1	3.5	84.9*	60.3*	-0.6	-7.3	64.3*	81.2*	11.3	44.0*
Cc1ccc(/C(N)=N/OC(=O)/C=C/c2ccccc2)cc1	-35.0	59.9*	66.7*	-3.1	3.3	71.9*	47.0*	78.2*	77.3*
Cc1ccc(NC(=O)CN(C)Cc2ccc(Cl)cc2)cc1	15.7	-1.5	15.8	-1.5	-7.9	-6.3	·	·	·
CCSC1=NCCN1C(=O)Cc1ccc(-c2ccccc2)cc1	·	77.5*	66.9*	-1.3	2.5	76.5*	75.8*	74.3*	35.6
Cc1noc(C)c1C(=O)Nc1nnc(-c2ccccc2)s1	-3.7	4.2	9.1	2.1	-6.5	-11.8	·	·	·
